Structures can show the parent of a compound that is named as a salt. ± gives the standard deviation of the averaged measurements. In all, about 1,300 compounds were measured (“normalised cell viability”: median about 1, lowest 2% from about 0.14 on). For the sample, the lowest values were picked, then their nearest neighbours and some compounds at random.
Test system: V-C8 (BRCA2-deficient hamster cells)
Assay: normalised cell viability (fraction of plate median); higher = more viable cells (less toxic)
Details: 5 µM
How it was run: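 BRCA2-deficient hamster V-C8 cells and BRCA2-restored V-C8 cells were plated in 96-well plates, and library drugs were added 24 h later at 5 μM in 100 μl medium. Exposure lasted 3 days in screen 1 and 6 days in screen 2, next to solvent-only wells. Viability was then read by resazurin assay, median-plate normalised and averaged across triplicate wells.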

Row | SMILES | normalised cell viability (treatment time: 3 days) | normalised cell viability (treatment time: 6 days)
1 | Nc1nc(=O)[nH]cc1F [Flucytosine] | 1.06 ± 0.02 | 0.987 ± 0.025
2 | NCc1ccccc1CC(=O)N[C@@H]1C(=O)N2C(C(=O)O)=C(CSc3nnnn3CC(=O)O)CS[C@H]12 [Ceforanide] | 1.02 ± 0.073 | 1.21 ± 0.22
3 | COc1cc2c(cc1OC)C(=O)C(CC1CCN(Cc3ccccc3)CC1)C2 (centres undefined) [Donepezil hydrochloride] | 0.957 ± 0.087 | 0.983 ± 0.011
4 | CC(C)OC(=O)CCC/C=C\C[C@@H]1[C@@H](CC[C@@H](O)CCc2ccccc2)[C@H](O)C[C@@H]1O [Latanoprost] | 1.13 ± 0.11 | 1.05 ± 0.041
5 | N=C(NCCCCCCNC(=N)NC(=N)Nc1ccc(Cl)cc1)NC(=N)Nc1ccc(Cl)cc1 [Chlorhexidine] | 0.129 ± 0.0057 | 0.101 ± 0.0054
6 | Clc1ccc(C(Cn2ccnc2)OCc2ccsc2Cl)c(Cl)c1 (centres undefined) [Tioconazole] | 0.97 ± 0.046 | 0.966 ± 0.059
7 | CC[C@H](C)[C@H](N)C1=N[C@H](C(=O)N[C@@H](CC(C)C)C(=O)N[C@H](CCC(=O)O)C(=O)N[C@H](C(=O)N[C@H]2CCCCNC(=O)[C@H](CC(N)=O)NC(=O)[C@@H](CC(=O)O)NC(=O)[C@H](Cc3cnc[nH]3)NC(=O)[C@@H](Cc3ccccc3)NC(=O)[C@H]([C@@H](C)CC)NC(=O)[C@@H](CCCN)NC2=O)[C@@H](C)CC)CS1 [Bacitracin] | 1.05 ± 0.02 | 0.983 ± 0.061
8 | COc1cc(NS(=O)(=O)c2ccc(N)cc2)ncn1 [Sulfamonomethoxine] | 1.02 ± 0.057 | 1.05 ± 0.031
9 | CC(C)NCC(O)c1ccc(O)c(O)c1 (single isomer, unassigned; (-)) [(-)-Isoproterenol hydrochloride] | 1 ± 0.035 | 0.952 ± 0.015
10 | CC1(C)S[C@@H]2[C@H](NC(=O)[C@H](NC(=O)N3CCNC3=O)c3ccccc3)C(=O)N2[C@H]1C(=O)O [Azlocillin sodium salt] | 1.01 ± 0.015 | 0.988 ± 0.092
11 | COCC1=C(C(=O)OC(C)OC(=O)OC(C)C)N2C(=O)[C@@H](NC(=O)/C(=N\OC)c3csc(N)n3)[C@H]2SC1 (some centres undefined) [Cefpodoxime proxetil] | 1.18 ± 0.025 | 1.06 ± 0.086
12 | c1ccc(-c2ccc(C(c3ccccc3)n3ccnc3)cc2)cc1 (centres undefined) [Bifonazole] | 0.878 ± 0.032 | 0.74 ± 0.06
13 | COCCOC(=O)C1=C(C)NC(C)=C(C(=O)OC/C=C/c2ccccc2)C1c1cccc([N+](=O)[O-])c1 (centres undefined) [Cilnidipine] | 0.98 ± 0.03 | 1.01 ± 0.015
14 | CC[C@H](C)C(=O)O[C@H]1CCC=C2C=C[C@H](C)[C@H](CC[C@@H]3C[C@@H](O)CC(=O)O3)[C@H]21 [Mevastatin] | 0.23 ± 0.011 | 0.229 ± 0.0063
15 | CC(C)NC(=N)NC(=N)Nc1ccc(Cl)cc1 [Proguanil hydrochloride] | 0.196 ± 0.012 | 0.189 ± 0.014
16 | O=C(O)[C@H]1/C(=C/CO)O[C@@H]2CC(=O)N21 [Potassium clavulanate] | 1 ± 0.03 | 0.984 ± 0.039

Row | SMILES | normalised cell viability (treatment time: 3 days) | normalised cell viability (treatment time: 6 days)
17 | CC=CC(=O)N(CC)c1ccccc1C [Crotamiton] | 0.866 ± 0.12 | 0.929 ± 0.025
18 | CC(=O)Nc1ccc(CC(=O)O)cc1 [Actarit] | 1.05 ± 0.015 | 1.03 ± 0.038
19 | COc1cccc2c1C(=O)c1c(O)c3c(c(O)c1C2=O)C[C@@](O)(C(=O)CO)C[C@@H]3O[C@H]1C[C@H](N)[C@H](O)[C@H](C)O1 [Doxorubicin hydrochloride] | 0.127 ± 0.0054 | 0.113 ± 0.0072
20 | NS(=O)(=O)Cc1noc2ccccc12 [Zonisamide] | 1.01 ± 0.036 | 1.03 ± 0.065
21 | CN[C@H](CC(C)C)C(=O)N[C@H]1C(=O)N[C@@H](CC(N)=O)C(=O)N[C@H]2C(=O)N[C@H]3C(=O)N[C@H](C(=O)N[C@H](C(=O)O)c4cc(O)cc(O)c4-c4cc3ccc4O)[C@H](O)c3ccc(c(Cl)c3)Oc3cc2cc(c3O[C@@H]2O[C@H](CO)[C@@H](O)[C@H](O)[C@H]2O[C@H]2C[C@](C)(N)[C@H](O)[C@H](C)O2)Oc2ccc(cc2Cl)[C@H]1O [Vancomycin hydrochloride] | 0.159 ± 0.01 | 0.141 ± 0.0064
22 | Cc1ccc2c(c1)c1c3n2CCNC3CCC1 (centres undefined) [Pirlindole mesylate] | 0.904 ± 0.084 | 0.9725 ± 0.0077
23 | CC(=O)O[C@]1(C(C)=O)CC[C@H]2[C@@H]3C=C(Cl)C4=CC(=O)CC[C@]4(C)[C@H]3CC[C@@]21C [Chlormadinone acetate] | 0.998 ± 0.06 | 0.983 ± 0.043
24 | COC(=O)Nc1nc2cc(C(=O)c3ccc(F)cc3)ccc2[nH]1 [Flubendazol] | 0.148 ± 0.019 | 0.16 ± 0.0047
25 | Cc1ncc(C[n+]2csc(CCO)c2C)c(N)n1 [Thiamine hydrochloride] | 1.05 ± 0.029 | 1.05 ± 0.016
26 | CC(=O)N(O)CCCCCNC(=O)CCC(=O)N(O)CCCCCNC(=O)CCC(=O)N(O)CCCCCN [Deferoxamine mesylate] | 0.305 ± 0.021 | 0.198 ± 0.011
27 | Cc1cc(-n2c(=O)[nH]c(=O)n(C)c2=O)ccc1Oc1ccc(SC(F)(F)F)cc1 [Toltrazuril] | 1.07 ± 0.044 | 1 ± 0.073
28 | O=C1NCN(c2ccccc2)C12CCN(CCCC(c1ccc(F)cc1)c1ccc(F)cc1)CC2 [Fluspirilen] | 0.472 ± 0.045 | 0.235 ± 0.12
29 | COc1ccccc1OCC(O)CN1CCN(CC(=O)Nc2c(C)cccc2C)CC1 (centres undefined) [Ranolazine] | 1.04 ± 0.054 | 0.967 ± 0.086
30 | O=C(O)Cc1cc(I)c(Oc2ccc(O)c(I)c2)c(I)c1 [Tiratricol, 3,3',5-triiodothyroacetic acid] | 0.981 ± 0.023 | 1.03 ± 0.032
31 | COc1ccc2c(c1)C(=O)N(CCc1ccc(S(=O)(=O)NC(=O)NC3CCCCC3)cc1)C(=O)C2(C)C [Gliquidone] | 1.05 ± 0.077 | 1.08 ± 0.049
32 | Cc1cc(NC(=O)C2=C(O)c3ccccc3S(=O)(=O)N2C)no1 [Isoxicam] | 1.04 ± 0.06 | 1.06 ± 0.042

Source: the supplement of paper PMC6609913
